The nature of assay [1]: TOX21_p53_BLA_p2_viability: Viability Assessment in the Tox21 HCT-116 p53 Agonism Beta-lactamase Assay, Phase 2 (AID 2283591).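 Also: actives lower the ATP signal meaning cytotoxicity.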 The gist of the method: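 Cytotoxicity readout: CellTiter-Glo ATP luminescence, 30 min at room temperature, after the beta-lactamase read. Cells were HCT116 exposed 16 h at 37C to compounds pin-transferred at 217-fold dilution from DMSO stocks.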

The target of assay [2] is Cellular tumor antigen p53 (Homo sapiens) (UniProt P04637). Description: TOX21_p53_BLA_p2_ratio: Tox21 HCT-116 p53 Agonism Beta-lactamase Assay, Ratio, Phase 2 (AID 2283592). The gist of the method: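 Readout: blue/green (460/530 nm) FRET emission ratio after 2 h CCF4-AM loading at room temperature, excitation 405 nm. HCT116 p53 bla cells, 16 h compound exposure at 37C, 5% CO2; agonist direction fitted against DMSO baseline.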

Assay [3] shares this target. Description: TOX21_p53_BLA_p3_ratio: Tox21 HCT-116 p53 Agonism Beta-lactamase Assay, Ratio, Phase 3 (AID 2283596). The gist of the method: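 Cells were seeded at 4000/well, rested 5 h at 37C, then dosed with DMSO compound solutions (217-fold dilution) for 16 h. CCF4-AM substrate was loaded for 2 h at room temperature, and the 460/530 nm emission ratio was fitted for gain of signal versus DMSO.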

Assay [4] can be described thus: TOX21_p53_BLA_p4_viability: Viability Assessment in the Tox21 HCT-116 p53 Agonism Beta-lactamase Assay, Phase 4 (AID 2283597).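 Also: hits lower the luminescence signal meaning cytotoxicity.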 The gist of the method: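 ATP content by CellTiter-Glo luminescence, 30 min RT, read after the beta-lactamase ratio step. Cells: HCT116, 4000/well, compound added after 5 h, exposure 16 h at 37C. Signal loss = reduced viability.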
In assay [5] the target is Cellular tumor antigen p53 (Homo sapiens) (UniProt P04637). Description: TOX21_p53_BLA_p5_ratio: Tox21 HCT-116 p53 Agonism Beta-lactamase Assay, Ratio, Phase 5 (AID 2283599). The gist of the method:
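Beta-lactamase reporter ratio (blue 460 nm over green 530 nm, 405 nm excitation) after 2 h CCF4-AM loading, in HCT-116 cells exposed 16 h at 37 C to compounds pinned at 217-fold dilution. Increases relative to DMSO baseline scored.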

Assay [6] in a line: TOX21_p53_BLA_p5_viability: Viability Assessment in the Tox21 HCT-116 p53 Agonism Beta-lactamase Assay, Phase 5 (AID 2283600). The gist of the method: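 ATP luminescence (CellTiter-Glo, 30 min, RT) served as the viability read-out, with loss of signal indicating cytotoxicity. Compounds in DMSO were pinned at a 217-fold dilution onto 4000 cells/well and incubated 16 h, 37C.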

Assay [7] deals with Cellular tumor antigen p53 (Homo sapiens) (UniProt P04637). Nature of the assay: TOX21_p53_BLA_p4_ratio: Tox21 HCT-116 p53 Agonism Beta-lactamase Assay, Ratio, Phase 4 (AID 2283601). The gist of the method:
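Signal is the blue/green (460nm/530nm) ratio of cleaved versus uncleaved CCF4-AM substrate, read after 2 h substrate loading. Cells were HCT116 carrying the p53-responsive beta-lactamase reporter, dosed 16 h at 37C, 5% CO2; CellTiter-Glo measured in parallel.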

A short description of assay [8]: TOX21_p53_BLA_p3_viability: Viability Assessment in the Tox21 HCT-116 p53 Agonism Beta-lactamase Assay, Phase 3 (AID 2283593).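 Also: cells exposed to compound for 16 h before reading.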 The gist of the method: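 Cellular ATP was quantified by CellTiter-Glo luminescence, read after 30 min at room temperature. Beforehand, HCT116 cells (4000/well) received compound 5 h post-seeding, 217-fold diluted from DMSO, then incubated 16 h at 37C.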

Several values for one entry are separate records, joined by “and”; a condition that tells them apart may be missing. Equal values may be shown once. Inconclusive results are not listed. More than one record can exist for a structure, and the calls need not agree. Activity calls are given as the source filed them. The calls were made as follows: active = hit-call score of the fitted dose curve at least 0.9, where 1 is the maximum; inconclusive = response in the unintended direction; inactive = score below 0.9.

Usually AC50 stands for the midpoint of the concentration-response curve, whichever way the signal moves.

Cellular tumor antigen p53 (Homo sapiens), sequence (P04637 whole entry, looked up): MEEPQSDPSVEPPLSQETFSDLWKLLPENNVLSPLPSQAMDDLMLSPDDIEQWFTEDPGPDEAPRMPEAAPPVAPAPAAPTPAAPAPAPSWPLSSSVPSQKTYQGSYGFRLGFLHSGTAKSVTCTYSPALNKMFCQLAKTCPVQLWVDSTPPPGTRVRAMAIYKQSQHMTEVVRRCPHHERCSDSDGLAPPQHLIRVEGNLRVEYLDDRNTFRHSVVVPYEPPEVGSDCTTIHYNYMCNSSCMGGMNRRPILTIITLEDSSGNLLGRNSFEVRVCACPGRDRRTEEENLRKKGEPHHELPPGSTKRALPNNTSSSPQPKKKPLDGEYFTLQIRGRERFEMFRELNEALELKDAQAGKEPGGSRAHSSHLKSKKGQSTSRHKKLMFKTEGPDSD

In the case of `CCN(CC)c1ccc(N=Nc2ccc(S(=O)(=O)N(C)C)cc2)c(S(=O)(=O)NCC[n+]2ccccc2)c1`, the molecule was called inactive in assay [1].

Regarding `CCCCCCCCOCCCN`, the molecule was classed as inactive in assay [1], in assay [2], in assay [3], in assay [4], in assay [5] and in assay [6]. Also, in assay [7], the outcome was inactive.

For `C[C@H](CCC(=O)O)[C@H]1CC[C@H]2[C@@H]3CC[C@@H]4C[C@H](O)CC[C@]4(C)[C@H]3C[C@H](O)[C@]12C`, the AC50 in assay [1] is 80.9 µM (active); in assay [2], 85.4 µM (active); in assay [8] it was 73.6 µM (active); in assay [3], 87.3 µM (active); in assay [4] it was 75.1 µM (active) and 36.4 µM (active); in assay [5] it was 86.7 µM (active). In addition, the AC50 in assay [6] is 84.4 µM (active); in assay [7], 87.2 µM (active). The outcome in assay [1], in assay [2], in assay [8], in assay [3], in assay [5] and in assay [6] was inactive. Further, the outcome in assay [7] was inactive.

With `CC1=CC(=C(c2ccc(N)cc2)c2ccc(N)cc2)C=CC1=N`, the outcome in assay [1], in assay [2], in assay [8], in assay [3], in assay [4] and in assay [5] was inactive. Also, the outcome in assay [6] and in assay [7] was inactive. Also, in assay [2], the AC50 is 19.9 µM (active).

Consider `S=c1nc[nH]c2nc[nH]c12`, for which the AC50 in assay [1] was 1.56 µM (active); in assay [2], 7.89 µM (active) and 10.1 µM (active); in assay [8], 674 nM (active) and 2.62 µM (active); in assay [3] it was 9.95 µM (active) and 8 µM (active); in assay [4], 1.65 µM (active) and 3 µM (active); in assay [5], 11.1 µM (active) and 8.01 µM (active). The AC50 in assay [7] was 6.3 µM (active) and 6.4 µM (active). For the same molecule, the call in assay [1] and in assay [6] was inactive.

Turning to `COc1ccc2cc3[n+](cc2c1OC)CCc1cc2c(cc1-3)OCO2`, the AC50 in assay [1] was 20.8 µM (active); in assay [2], 4.58 µM (active); in assay [8], 41.2 µM (active); in assay [4] it was 28.5 µM (active); in assay [5] it was 66.7 µM (active); in assay [7], 53.1 µM (active). The result in assay [1], in assay [2], in assay [8], in assay [3], in assay [4] and in assay [5] was inactive. The molecule was classed as inactive in assay [6] and in assay [7].

Regarding `C=C1CC[C@H](O)C/C1=C/C=C1\CCC[C@]2(C)[C@@H]([C@H](C)CCCC(C)C)CC[C@@H]12`, the AC50 is 77.7 µM (active) in assay [1]; 63.2 µM (active) and 34.4 µM (active) in assay [8]; 45.7 µM (active) and 37.2 µM (active) in assay [4]; 73.6 µM (active) in assay [6]; 76.7 µM (active) in assay [7]. Besides, the molecule was called inactive in assay [1], in assay [2], in assay [3], in assay [5], in assay [6] and in assay [7].

In the case of `Oc1c(I)cc(Cl)c2cccnc12`, the AC50 in assay [1] was 8.67 µM (active); in assay [2], 7.99 µM (active); in assay [8], 12.7 µM (active); in assay [4], 4.52 µM (active) and 18.6 µM (active); in assay [5] it was 7.84 µM (active). For the same molecule, the outcome in assay [1], in assay [2], in assay [8], in assay [3], in assay [5] and in assay [6] was inactive. Besides, in assay [7], the outcome was inactive.

In the case of `CCCCCCC/C=C/C=O`, the result in assay [1], in assay [8], in assay [3], in assay [5], in assay [6] and in assay [7] was inactive.

As to `CC(=O)O[C@]1(C(C)=O)CC[C@H]2[C@@H]3C=C(C)C4=CC(=O)CC[C@]4(C)[C@H]3CC[C@@]21C`, the molecule was classed as inactive in assay [1], in assay [2], in assay [8], in assay [3], in assay [5] and in assay [6]. Also, the outcome in assay [7] was inactive.

`CCCCCCCCCCCCN(CCO)CCO`: the AC50 in assay [1] was 69.7 µM (active); in assay [2] it was 46.9 µM (active); in assay [8] it was 64.3 µM (active); in assay [3], 49.2 µM (active); in assay [4] it was 53.4 µM (active); in assay [5], 75.6 µM (active). The figures for the AC50 in assay [6] and in assay [7] were 59.3 µM (active) and 69.1 µM (active), respectively.

For the molecule `COc1cc(C(=S)N2CCOCC2)cc(OC)c1OC`, the result in assay [1] and in assay [2] was inactive.

`C[C@H](CCC(=O)O)[C@H]1CC[C@H]2[C@@H]3[C@H](O)C[C@@H]4C[C@H](O)CC[C@]4(C)[C@H]3CC[C@]12C`: the AC50 is 78.5 µM (active) in assay [1] and 87.1 µM (active) in assay [4]. Also, the outcome in assay [1], in assay [2], in assay [8], in assay [3], in assay [4] and in assay [5] was inactive. Moreover, the result in assay [7] was inactive.

Take `CC(O)Cn1cnc2c1c(=O)n(C)c(=O)n2C` (stereo not given): the call in assay [1] was inactive.

For the molecule `CCCCCCCCCCCCCCCCCCOCC(COP(=O)([O-])OCC[N+](C)(C)C)OC` (stereo not given), the AC50 in assay [1] was 36.3 µM (active); in assay [2] it was 43.6 µM (active).

As to `O=[N+]([O-])c1cc[n+]([O-])cc1`, the call in assay [1], in assay [2], in assay [8], in assay [5], in assay [6] and in assay [7] was inactive.

`CCC(=O)C(=O)CC`: the outcome in assay [1], in assay [2], in assay [8], in assay [3], in assay [4] and in assay [5] was inactive. Besides, the call in assay [6] and in assay [7] was inactive.

Take `O=C(OCCOCCO)c1ccccc1Nc1cccc(C(F)(F)F)c1`: the call in assay [1] and in assay [2] was inactive.

For the molecule `OCCOCCN1CCN(C(c2ccccc2)c2ccc(Cl)cc2)CC1` (stereo not given), the call in assay [1], in assay [2], in assay [8], in assay [3], in assay [4] and in assay [5] was inactive. In addition, the call in assay [6] and in assay [7] was inactive. For the same molecule, the AC50 in assay [2] is 0.000306 µM (active); in assay [5], 0.000384 µM (active); in assay [7], 0.000245 µM (active).

With `CON=C1C[C@]2(C[C@@H]3C[C@@H](C/C=C(\C)C[C@@H](C)/C=C/C=C4\CO[C@@H]5[C@H](O)C(C)=C[C@@H](C(=O)O3)[C@]45O)O2)O[C@H](/C(C)=C/C(C)C)[C@H]1C`, the concentration at half-maximal activity (AC50) in assay [1] was 8.61 µM (active) and 8.38 µM (active); in assay [2], 21 µM (active); in assay [8], 17.2 µM (active) and 13.8 µM (active); in assay [3], 35.2 µM (active) and 21.3 µM (active); in assay [4] it was 9.09 µM (active) and 8.73 µM (active); in assay [5] it was 22 µM (active). The AC50 in assay [6] was 17.3 µM (active) and 10.7 µM (active); in assay [7], 18.8 µM (active). In addition, the result in assay [2], in assay [5] and in assay [7] was inactive.

Take `CCN(CC)CCOC(=O)C(c1ccccc1)c1ccccc1`: in assay [1], the outcome was inactive.

For the molecule `COc1ccc2c(c1)c(CC(=O)OCC(=O)O)c(C)n2C(=O)c1ccc(Cl)cc1`, the molecule was classed as inactive in assay [1].

In the case of `CNCCC(Oc1ccc(C(F)(F)F)cc1)c1ccccc1` (stereo not given), the AC50 in assay [1] is 68.1 µM (active); in assay [8], 74 µM (active); in assay [4], 67.3 µM (active) and 33.8 µM (active); in assay [6], 73.2 µM (active). Also, the molecule was called inactive in assay [1], in assay [2], in assay [8], in assay [3], in assay [5] and in assay [6]. For the same molecule, the result in assay [7] was inactive.

With `C[C@@H]1[C@H](O)[C@@H](C)/C=C/C=C/C=C/C=C/C=C/C=C/C=C/[C@H](O[C@@H]2O[C@H](C)[C@@H](O)[C@H](N)[C@@H]2O)C[C@@H]2O[C@](O)(C[C@@H](O)C[C@@H](O)[C@H](O)CC[C@@H](O)C[C@@H](O)CC(=O)O[C@H]1C)C[C@H](O)[C@H]2C(=O)O`, in assay [1], the AC50 was 72.4 µM (active). In addition, the molecule was classed as inactive in assay [1], in assay [2], in assay [8], in assay [3], in assay [4] and in assay [5]. Also, the outcome in assay [7] was inactive.

In the case of `CC(C)(C)c1ccc(C(O)CCCN2CCC(C(O)(c3ccccc3)c3ccccc3)CC2)cc1` (stereo not given), the AC50 is 34.4 µM (active) in assay [1]; 42.7 µM (active) in assay [2]; 37.9 µM (active) and 31.8 µM (active) in assay [8]; 43.3 µM (active) and 39.2 µM (active) in assay [3]; 32.4 µM (active) in assay [4]; 42.2 µM (active) in assay [7]. The call in assay [1], in assay [4], in assay [5], in assay [6] and in assay [7] was inactive.

Take `Cc1oc(C)c(C(=O)Nc2ccccc2)c1C`: the molecule was classed as inactive in assay [1], in assay [2], in assay [3], in assay [4], in assay [5] and in assay [6]. For the same molecule, the result in assay [7] was inactive.

Source of the values: PubChem BioAssay (EPA / NIEHS).
